697 NFkB inh = inhibitors of the PMA/ionomycin-induced NF-kB reporter in 697 B cells; 0.33% of 330,000 active; inhibition, % at 4 µM; 697 B-cell NF-kB luciferase reporter, 16 h; in the data active = inhibition above about 35%
Beta apoptosis = blocks beta cell apoptosis; INS-1E cytokine-induced death, ATP luminescence, 48 h; percent of positive-control rescue, neutral wells zero; protection from apoptosis, % (no concentration beside the values); 0.8% of 300,000 active;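 active = Every replicate reaches about 75%, or at least half do and their mean reaches it too, limit read from the data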;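 note: 0% = cytokine-treated negative control wells and 100% = positive control rescue; higher means more ATP so stronger rescue from cytokine killing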
Jurkat NFkB inh = lowers PMA/ionomycin-induced NF-kB signal in Jurkat cells; inhibition, % at 4 µM; 0.53% of 330,000 active; PMA/ionomycin-induced NF-kB luciferase reporter, luminescence; in the data active = inhibition above about 50%
Gli-Sufu block = antagonists of Gli-Sufu signaling. Sufu-KO-LIGHT fibroblasts, Gli luciferase reporter luminescence. inhibition, % at 5 µM. 0.74% of 340,000 active. AID 588413;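 active = inhibition above about 55%, limit read from the data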;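 note: 0% = DMSO-treated cells and 100% = wells with medium but no cells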
Starred values were filed as active, the others as inactive; . = not tested or not shown. Hits are enriched below; roughly 1.8% of the tested compounds scored in any of these assays.

SMILES | 697 NFkB inh | Beta apoptosis | Jurkat NFkB inh | Gli-Sufu block
CCOc1ccc(/C=C/C(=O)Nc2cccc(C(C)=O)c2)cc1 | -61 | 16 | -51 | -56
CCCCn1c(N)c(N(C)C(=O)C2CCCC2)c(=O)[nH]c1=O | 10 | 1 | 13 | -1
CN(C)/C=C(/C(=O)c1ccc(Cl)cc1Cl)S(=O)(=O)c1ccccc1 | -1 | -3 | 5 | -8
O=[N+]([O-])c1ccc(Cl)c(S(=O)(=O)n2ccnc2)c1 | 22 | 0 | 1 | 1
O=C(NCc1ccccc1)C1=C[C@@H](c2csc3ccccc23)C[C@@H](OCCCCO)O1 | -10 | 116* | 37 | 37
CC(C)(C)OC(=O)NCCCCCc1nnc(SCc2cccc(F)c2)o1 | -2 | . | 21 | 1
CCOC(=O)c1c(C)oc2c1c1c(c3ccccc32)OCN(Cc2ccccn2)C1 | -51 | 7 | -91 | -15
Cc1ccccc1Cn1cc(NC(=O)c2noc(C(C)C)c2[N+](=O)[O-])cn1 | -2 | 1 | 3 | 6
COc1cc(OC)cc(C(=O)NC(=S)NNC(=O)c2cnccn2)c1 | 11 | 85* | 4 | 3
Cc1cc(/C=C2/SC(=S)N(c3cccc(C(F)(F)F)c3)C2=O)c(C)n1-c1cccnc1 | -31 | . | -3 | 71*
CN(C)CCCNC(=O)CC(c1ccc(F)cc1)c1ccco1 (configuration not stated) | 3 | 0 | 3 | -1
CCn1c(SCC(=O)Nc2cc(C)on2)nc2sc3c(c2c1=O)CCCC3 | -3 | 82* | -7 | -3
Oc1ccccc1/C=N/Nc1ncc(Br)cn1 | . | 87* | . | 18
CCOc1ccc(C(=O)OC2CCN(C)CC2)cc1 | -10 | . | -47 | -2
Cc1ccc(S(=O)(=O)N(Cc2ccccc2Cl)C(=O)N2CCN(C)CC2)cc1 | -3 | . | -6 | -3
O=C(/C=C/c1ccc([N+](=O)[O-])cc1)NCc1cccnc1 | 4 | 95* | 17 | 17
CCN(CC)CCn1c2ccccc2c2cnc(N)c(C#N)c21 | 2 | 93* | -13 | -75
CCc1cc(CNC(=O)c2ccc3nc(Cc4ccc(OC)c(OC)c4)oc3c2)on1 | -49 | 107* | -3 | 19
Cc1c(C(=O)N2CCCC(C)C2)sc2ncnc(N3CCCCC3C)c12 (configuration not stated) | -7 | -4 | 3 | 6
NNC(=O)CSc1cccc2cccnc12 | -36 | 0 | 12 | 2
CCOc1ccc(NS(=O)(=O)c2ccc3c(c2)N(C(C)=O)CC3)cc1 | -18 | 16 | 13 | 19
Cc1cccc(NC(=O)/C=C/c2ccc([N+](=O)[O-])s2)c1 | . | 99* | . | 36
COc1cccc(-c2nc3c(c(SCC(=O)N4CCOCC4)n2)Cc2c(CO)cnc(C)c2O3)c1 | 21 | 5 | 14 | -5
O=S(=O)(NCc1ccc(F)cc1)c1ccc(-c2cnc(C3CC3)o2)cc1 | -19 | 2 | 12 | .
COc1cc(CNCCO)cc(Cl)c1OCc1ccc(Cl)cc1Cl | 1 | 108* | -10 | 9
SMILES | 697 NFkB inh | Beta apoptosis | Jurkat NFkB inh | Gli-Sufu block
Cc1ccc(-n2nnnc2SCn2nnc3ccccc3c2=O)cc1 | -96 | -3 | -44 | -5
Cc1ncc(CO)c(/C=N/Nc2ccc(C(F)(F)F)cn2)c1O | 21 | 116* | 23 | 40
CCC1CCCCN1CCCNC(=O)C1CCC(CNS(=O)(=O)c2c(C)cc(C)cc2C)CC1 (configuration not stated) | -33 | -3 | -2 | 15
Cc1ccc(NCCCn2ccc(NC(=O)OCc3ccccc3)nc2=O)cc1C | . | . | . | -4
CC[C@@]1(C(=O)OC)N[C@H](CN(C)C(=O)Nc2ccc(C(F)(F)F)cc2)[C@@H]2C(=O)N(Cc3ccccc3)C(=O)[C@@H]21 | -4 | -7 | -6 | 4
O=C(CNC(=O)c1cccs1)OCc1ccc(Cl)cc1 | 17 | 0 | 19 | -20
O=C(CN1CCCCC1)Nc1ccc(C(F)(F)F)cc1Cl | -15 | -10 | -18 | -1
C=CCc1cccc(/C=N/NC(=O)c2ccccc2OC)c1O | -13 | 94* | 16 | -5
COc1cc(OC)c2cc(C(=O)N/N=C/c3ccccc3O)[nH]c2c1 | -16 | 85* | 24 | 26
O=C(Cn1c(=O)cnc2ccccc21)NNC(=O)c1ccccc1Cl | 2 | -7 | 2 | 1
Cc1ccc(S(=O)(=O)N2CC(O)CC2C(=O)NCc2ccc3c(c2)OCO3)cc1 (configuration not stated) | 5 | 2 | 1 | 3
CC(C)(C)c1ccc(NNC(=O)C2CCC2)cc1 | 7 | 109* | 14 | 0
Fc1ccc2[nH]c3c(N4CCN(c5ccccc5)CC4)ncnc3c2c1 | -21 | 89* | 27 | -11
Cc1cc(C)c2c(C)[nH]nc2n1 | 12 | 162* | 5 | 5
Cc1ccc2c(c1)sc1ncc(NC(=O)c3ccc(F)cc3)c(=O)n12 | 18 | -6 | 11 | .
COc1cc(CN2CC(=O)N(c3ccccc3Cl)C2=S)cc(OC)c1OC | -5 | 1 | 3 | 62*
C=CCOC(=O)/C(=C/c1ccco1)NC(=O)/C=C/c1ccccc1 | -40 | 0 | -25 | 0
COc1cc(NC(=O)CCS(=O)(=O)c2ccc3c(c2)oc(=O)n3C)cc(OC)c1OC | 11 | -3 | 8 | 5
COc1ccc(-n2c(-c3ccc(Cl)cc3)c[n+]3c2CCCCC3)cc1 | -22 | 125* | 7 | .
Cc1nc2ccccc2c(=O)n1/N=C/c1ccc2ccccc2c1O | -16 | 115* | 8 | 7
O=Nc1c(O)c2ccccc2c2ccccc12 | . | 109* | . | 12
COCCn1c(=NC(=O)c2cc(-c3cccs3)nc3ccccc23)sc2cc(S(N)(=O)=O)ccc21 | -32 | 12 | -3 | 7
O=C(Cn1nnc2ccccc2c1=O)NC1CCCCC1 | 1 | 0 | -19 | 10
CS(=O)(=O)c1nc(-c2cccs2)cc(C(F)(F)F)n1 | -37 | 91* | 48 | .
CCC(=S)/C=C1\Sc2ccccc2N1CCCS(=O)(=O)O | 3 | . | 5 | -1
N#Cc1c2ccc([N+](=O)[O-])cc2[n+]([O-])n1-c1ccccc1 | -135 | 101* | 29 | .
CC(On1c(-c2ccccc2)nc2ccc(Cl)cc21)C(=O)O (configuration not stated) | -35 | -9 | -31 | 18
CC(=O)N(c1ccccc1)C1CCCC1 | 1 | -5 | 10 | 10
COc1ccc(-c2n(CC(=O)OC3CC(C)CCC3C(C)C)c3ccccc3[n+]2C)cc1 (configuration not stated) | . | . | . | 86*
COc1cc(OC)cc(C(=O)/C=C2\Sc3ccccc3N2C)c1 | -18 | 3 | -33 | -15
